Potency data for 40 molecules are collected here from PubChem BioAssay (NCATS).

Inconclusive results are not listed. Calls of active or inactive are those of the source. The call rests on the fitted dose curve; in most records, active means well fitted cell-killing curve with a large enough effect; inconclusive means small, poorly fitted or top-dose-only effect, or effect the other way; inactive means no such curve, though single readings can be large or run the other way. Non-standard residues stand in square brackets, D forms with d. Residues, ends and D or L forms follow the SMILES beside them. *: point of attachment. Nva = CCC[C@H](N)C(=O)O; Cbz = O=C(OCc1ccccc1)*
Potency means the concentration at half of the fitted maximal effect.

The nature of this experiment: Quantitative High-Throughput drug screen in 47 multiple myeloma cell lines against the NCATS MIPE library collection: KMS12BM_JCRB cell viability assay (AID 1918971). Further: nearly all actives have a fitted effect of over 35% in size. The settings on record: KMS12BM myeloma viability, CellTiter-Glo ATP, 48 h; series mostly up to 45.8 µM. The text has this:
PI: Beverly A. Mock Ph.D.
Laboratory of Cancer Biology and Genetics,
Center for Cancer Research, National Cancer Institute,
National Institute of Health, Bethesda, Maryland
Drug resistance and disease progression are common in multiple myeloma (MM) patients, underscoring the need for new therapeutic combinations. […] We hypothesized that effective combinations would reduce MYC expression and enhance p16 activity. […] These preclinical data identify potentially useful drug combinations for evaluation in drug-resistant MM and reveal potential mechanisms of combined drug sensitivity.
Described herein is the primary MIPE qHTS used to cherrypick compounds. Validated compounds were then further tested for potential synergistic activiy.
[1] Peat TJ, Gaikwad SM, Dubois W, Gyabaah-Kessie N, Zhang S, Gorjifard S, Phyo Z, Andres M, Hughitt VK, Simpson RM, Miller MA, Girvin AT, Taylor A, Williams D, D'Antonio N, Zhang Y, Rajagopalan A, Flietner E, Wilson K, Zhang X, Shinn P, Klumpp-Thomas C, McKnight C, Itkin Z, Chen L, Kazandijian D, Zhang J, Michalowski AM, Simmons JK, Keats J, Thomas CJ, Mock BA. Drug combinations identified by high-throughput screening promote cell cycle transition and upregulate Smad pathways in myeloma. Cancer Lett. 2023 Aug 1;568:216284. doi: 10.1016/j.canlet.2023.216284. Epub 2023 Jun 24. PMID: 37356470; PMCID: PMC10408729.
SEQUENCE No. (e.g., 1, 2, 3, etc.); […] (e.g., Cells, Incubation, Reagent, etc.); VALUE and DESCRIPTION.
1; Cells; 5 uL; white, solid bottom 1536-well Greiner assay plate.
2; Compounds; 23 nL; Kalypsis pin tool (Wako USA) equipped with a 1536-well pin head to transfer to the assay plates.
3; Incubation; 48 hours; 37C incubation.
4; Reagent;5uL; CellTiter Glo (Promega).
5; Detector; 425V; Luminescence; Viewlux PerkinElmer.
NOTES (numbers refer to Sequence numbers above)
1. The cell-based screening methods employed in this study were like those previously published. Briefly, the corresponding myeloma cell lines were screened in 1,536-well plates with 500 cells, 5-uL per well for inhibition of cell viability (assessed by measuring ATP levels with CellTiterGlo).
2. NCATS MIPE 4.0 library of approved and investigational drugs were added using the Kalypsis pin tool. Wells treated with DMSO only for 100% viability and media only wells for 0% viability were used as controls.
3. The assay plates were covered and incubated for 48 hours in a 37C, 5% CO2 incubator with controlled humidity.
4. After 48 hours, CellTilter-GloTM luminescent substrate mix (Promega) reagent was added to the assay plate and plates we incubated for 5 min at room temperature.
5. Signal was measured as median relative luminescence units on a ViewLux (PerkinElmer) multiplate reader.
[1] Heske CM, Davis MI, Baumgart JT, Wilson K, Gormally MV, Chen L, Zhang X, Ceribelli M, Duveau DY, Guha R, Ferrer M, Arnaldez FI, Ji J, Tran HL, Zhang Y, Mendoza A, Helman LJ, Thomas CJ. Matrix Screen Identifies Synergistic Combination of PARP Inhibitors and Nicotinamide Phosphoribosyltransferase (NAMPT) Inhibitors in Ewing Sarcoma. Clin Cancer Res. 2017 Dec 1;23(23):7301-7311. doi: 10.1158/1078-0432.CCR-17-1121. Epub 2017 Sep 12. PMID: 28899971; PMCID: PMC6636827.
Background: Cellular ATP, detected with luciferase, serves as a proxy for viable cell number.
For `CCCc1nc(C(C)(C)O)c(C(=O)O)n1Cc1ccc(-c2ccccc2-c2nn[nH]n2)cc1`, the Potency entry was “inactive”.

Regarding `COc1cc(O)c2c(c1)C1OC1C[C@H](O)[C@H](O)C(=O)C=CC[C@H](C)OC2=O` (stereo not given in full), the Potency was 1.48 µM (active).

Turning to `O=c1[nH]c(=O)n([C@H]2C[C@@H](O)[C@@H](CO)O2)cc1F`, the Potency is 20.9 µM (active).

For the molecule `Cc1onc(-c2ccccc2)c1C(=O)N[C@@H]1C(=O)N2[C@@H](C(=O)O)C(C)(C)S[C@@H]12`, the Potency result is “inactive”.

For `C=CCNc1c(O)cc2c(O)c1C[C@@H](C)C[C@H](OC)[C@@H](O)[C@@H](C)C=C(C)[C@H](OC(N)=O)[C@@H](OC)C=CC=C(C)C(=O)N2`, the Potency was 0.332 µM (active).

As to `CCCCCCCCCCCCCCCC(=O)OC[C@@H](NC(=O)C(Cl)Cl)[C@H](O)c1ccc([N+](=O)[O-])cc1`, the Potency result was “inactive”.

With `Cn1cc(C[C@@H](N)C(=O)O)c2ccccc21`, the Potency was 2.29 µM (active).

For `CCc1c(O)cc(O)c(C(=O)c2ccc(OCCN3CCOCC3)c(OC)c2)c1CC(=O)N(CCOC)CCOC`, the Potency was 1.05 µM (active).

Regarding `OCCNC1CCCc2c1[nH]c1ccc(-c3ccccc3)cc21` (stereo not given), the Potency is 37.2 µM (active).

Regarding `NC(=O)c1cccc(-c2cccc(OC(=O)NC3CCCCC3)c2)c1`, the Potency result is “inactive”.

`COc1cccc2c1C(=O)c1c(O)c3c(c(O)c1C2=O)C[C@@](O)(C(=O)CO)C[C@@H]3O[C@H]1C[C@H](N)[C@H](OC2CCCCO2)[C@H](C)O1` (stereo not given in full): the Potency was 2.09 µM (active).

As to `CCc1cc(C(C)=NOCc2ccc(C3CCCCC3)c(C(F)(F)F)c2)ccc1CN1CC(C(=O)O)C1`, the Potency was 18.7 µM (active).

With `CC(=O)O[C@@]12CO[C@H]1C[C@H](O)[C@@]1(C)C(=O)[C@H](O)C3=C(C)[C@@H](OC(=O)C(O)[C@@H](NC(=O)OC(C)(C)C)c4ccccc4)C[C@@](O)([C@@H](OC(=O)c4ccccc4)[C@@H]21)C3(C)C` (stereo not given in full), the Potency entry is “inactive”.

Consider `CCC[C@@H](C=O)NC(=O)[C@H](CC(C)C)NC(=O)[C@H](CC(C)C)NC(=O)OCc1ccccc1` (Cbz-Leu-Leu-[Nva]-aldehyde), for which the Potency was 1.05 µM (active).

Take `Cc1cnc(NC(=O)Nc2cc(Br)c(C)cc2OC[C@@H]2CNCCO2)cn1`: the Potency is 9.35 µM (active).

Consider `O=C1NC(=O)[C@@H](c2cn3c4c(cccc24)CCC3)[C@H]1c1c[nH]c2ccccc12`, for which the Potency is 0.209 µM (active).

As for `O=C(C[C@@H]1CC=CCCC(=O)O[C@H](c2ccccc2)CNC1=O)NCc1ccc(Cl)cc1`, the Potency entry is “inactive”.

As to `CC(C)c1cc(C(C)C)c(CC(=O)NS(=O)(=O)Oc2c(C(C)C)cccc2C(C)C)c(C(C)C)c1`, the Potency was 16.6 µM (active).

As for `CC1(C)[C@H](O[C@H]2O[C@H](C(=O)O)[C@@H](O)[C@H](O)[C@H]2O[C@@H]2O[C@H](C(=O)O)[C@@H](O)[C@H](O)[C@H]2O)CC[C@@]2(C)[C@H]1CC[C@]1(C)[C@H]2C(=O)C=C2[C@H]3C[C@@](C)(C(=O)O)CC[C@]3(C)CC[C@]21C`, the Potency result was “inactive”.

On to `Nc1nc(=O)n([C@H]2CSC(CO)O2)cc1F` (stereo not given in full), for which the Potency result is “inactive”.

In the case of `C[C@H](NCc1ccc(OCc2cccc(F)c2)cc1)C(N)=O`, the Potency is 8.33 µM (active).

For the molecule `Cn1cc(C2=C(c3c4n(c5ccccc35)CCC(CN)C4)C(=O)NC2=O)c2ccccc21` (stereo not given), the Potency was 14.8 µM (active).

For the molecule `CCc1ccc(C(=O)Nc2cc(CN3CCN(C)CC3)cc(C(F)(F)F)c2)cc1C#Cc1cnc2ccnn2c1`, the Potency is 14.8 µM (active).

In the case of `CCNC(=O)Nc1ccc(-c2nc3c(c(N4CCOC[C@H]4C)n2)CCN(C2COC2)C3)cc1`, the Potency was 1.18 µM (active).

Regarding `Cc1cc(Nc2ncc3c(n2)N(C)C(=O)N(c2cc(NC(=O)c4cccc(C(F)(F)F)c4)ccc2C)C3)n(C)n1`, the Potency is 0.526 µM (active).

With `CC(C)[C@H](CO)Nc1nc(Nc2cccc(Cl)c2)c2ncn(C(C)C)c2n1`, the Potency is 20.9 µM (active).

Consider `O=C1CSC(=O)N1C(CCc1ccncc1)COc1ccc(-c2cccc([N+](=O)[O-])c2)cc1` (stereo not given), for which the Potency was 7.43 µM (active).

On to `CCOC(=O)[C@H](CCc1ccccc1)N[C@@H](C)C(=O)N1[C@@H](C(=O)O)C[C@H]2CCC[C@@H]21`, for which the Potency is 23.5 µM (active).

Take `CCc1nc(-c2cccc(C)c2)c(-c2ccnc(NC(=O)c3ccccc3)c2)s1`: the Potency is 23.5 µM (active).

`OCCN1C[C@H](O)[C@@H](O)[C@H](O)[C@@H]1CO`: the Potency result was “inactive”.

Regarding `COc1cccc2c1C(=O)c1c(O)c3c(c(O)c1C2=O)C[C@@](O)(C(C)=O)C[C@H]3O[C@H]1C[C@H](N)[C@H](O)[C@H](C)O1`, the Potency was 0.0662 µM (active).

Regarding `Nc1nc2c(c(=O)[nH]1)N(C=O)[C@H](CNc1ccc(C(=O)N[C@@H](CCC(=O)O)C(=O)O)cc1)CN2`, the Potency result is “inactive”.

In the case of `O=C(Nc1nnc(-c2ccco2)o1)c1cc(-c2ccccc2)nc2ccccc12`, the Potency was 23.5 µM (active).

`COc1ccc(S(=O)(=O)Nc2cc(-c3c(O)ccc4ccccc34)c(O)c3ccccc23)cc1`: the Potency was 26.4 µM (active).

With `c1ccc2c(Oc3nc(Nc4ccc(N5CCOCC5)cc4)c4ncn(C5CCCCC5)c4n3)cccc2c1`, the Potency is 16.6 µM (active).

With `CC[C@]12C=CCN3CC[C@@]4(c5cc([C@@]6(C(=O)OC)C[C@H]7C[C@@H](C(C)(F)F)CN(Cc8c6[nH]c6ccccc86)C7)c(OC)cc5N(C)[C@H]4[C@@](O)(C(=O)OC)[C@H]1OC(C)=O)[C@@H]32`, the Potency is 0.0074 µM (active).

In the case of `Oc1ccc([C@@H]2Oc3ccc(O)cc3[C@@H]3CCC[C@@H]32)cc1`, the Potency is 14.8 µM (active).

Turning to `COc1ccc([C@@H]2CNC(=O)C2)cc1OC1CCCC1`, the Potency entry is “inactive”.

For `CCCCCN=C(N)NN=Cc1c[nH]c2ccc(OC)cc12`, the Potency was 6.62 µM (active).

`O=C(Nc1cccc(Nc2ncc(Br)c(NCCc3cnc[nH]3)n2)c1)N1CCCC1`: the Potency is 18.7 µM (active).
